Hit rate of the full screen: of about 53,000 sequences, about 3,700 (7%) were called active. The sample as a whole holds a higher share of actives than the screen did. Unmarked numbers belong to inactive results.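 How the source made its calls: active means gene knockdowns whose robust z-score for IL-1 alpha signal is at least 2 or at most -2, so actives lie on both sides; inactive means the rest.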
assay: Components of the Cytosolic LPS Sensing Pathway: Gene Identification via Genome-wide siRNA Screen; details: RAW264.7 macrophages, IL-1a HTRF, actives lie on both sides, screened at 100 nM (by protocol), cells primed 5 h with Pam3CSK4 first;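 further: robust z of the log signal after scaling to non-targeting control siRNA wells of the plate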
Method in brief: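 Supernatant IL-1a by HTRF from RAW264.7 cells primed with Pam3CSK4 (5 hours) and transfected with LipidA (24 hour) after 48h siRNA knockdown at 100 nM; cell viability checked with CellTiter-Glo.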

Sequence	z-score
CGGGAAUAAGAUCUUUCUGTT against Zbtb22	1.43
GGUCAUUGAGCUGAUGGACTT against Elovl1	4.34 (active)
GGGUAGUUAUGACUAAAUUTT against Etl4	1.31
CCUCACUGGUACAAUCCCATT against Tsg101	-0.906
GGCUGUCCUUUUCCUCUUATT against Yipf6	1.49
GCCAUUUGAAGUGUUUAAATT against Kctd12	-0.103
GGCCAUUUUGGAUCAUACATT against Actl6a	-1.06
GGGACUGGAUUUCUGUAUUTT against Derl1	-0.694
GGAACUGCCUGAAAAAAUGTT against Dcn	-2.76 (active)
CCAUUGAGGUAAUGUUUGATT against Rmnd1	0.978
GGUCUGUGGGAAACAUAAATT against Gria3	-0.233
CCCACCACUAUUUAUAUGATT against Dlg2	-0.17
GCAUUAUAAAAAGGUUCCGTT against Atp2b1	1.81
GGCCAUCUAAUGACCUUCATT against Madd	-2.7 (active)
GAAUCGGAGGACAAAAUACTT against Emx1	0.368
CCUGAGACUGCAUCUUUUCTT against Slc10a7	-0.693
GGCAAUAAAUAUCCAGAAATT against Crygn	1.02
GCAUGAAGAGCUAAUGCUATT against Eprs	-0.364
GGAUAUUUAUUGUAUCCCATT against Col8a1	-0.918
GGUUGGAAAUUGGACAGGATT against Col6a3	2.22 (active)
GGCAGAGCCAGAAAAAUUGTT against Slc30a1	0.306
CGAAAUCUUUUCUAACCACTT against Drd4	6.59 (active)

Sequence	z-score
CCGUAUUAGAAAGUAGAUATT against Arpp19	2.01 (active)
CCAUCAAUUGGAAAUCUUUTT against Tnn	-1.01
GGCCAUGAAUCUUGUUGGGTT against Scg5	-0.684
GGAGAUGAACCAUUAUGUCTT against Mycbp	-2.03 (active)
GGUGCGAAGGAAAUUGCACTT against Mrps26	1
GGCACAAAAGAAGAAGAUGTT against Retsat	-1.7
GCUCAACGAAACAAUACCGTT against Il2rb	0.737
GCCAAGGUGCAGAUAAGGUTT against Rhox7a	2.6 (active)
GGUUGGAGAUCUCAUCUAUTT against Exosc3	0.699
GGUAUUCACACUGAAGCCCTT against H2-DMa	0.108
GGGCCAAACCCAGAACUAUTT against Sema4g	1.5
CGUGAUGGGACUUGAGAAGTT against Teddm1a	-0.454
GGAAGCGGGAGAUAGAGGATT against Xpo6	-0.108
GACCAAAGCACUGACUAUGTT against Lyz2	-0.184
UAUCGUCCACAACUACUCATT against Epn1	1.14
CCUGAACAUGAGUUAAAAGTT against Lmo4	0.156
GCCGACAGAUUGAAAUUCGTT against Supv3l1	2.79 (active)
GGAAGAAGCAGCAAGAAGATT against Ttc39b	-2.16 (active)
GGAAGUAAAGCUCUACAAGTT against Vps28	0.236
GGAACAGCAGUUUUUGUUUTT against Rnf44	0.097
GCUGCUCAGUUUCUUCCAATT against H4c9	2.08 (active)
CCCUGACUUGUCCUUACAATT against Trem3	-0.831

Sequence	z-score
GGAAGUUCGUGGAAGGCAATT against Pck1	0.188
GCUGGUACAGCGUAUACCATT against Cep170b	-1.03
GGAGAAGUAGAUGUAUAUGTT against Prkar1b	-1.4
GAUUUUCCUGCUCACAAUGTT against Olfr1269	1.03
GCACAGUGUAACUUAGGGCTT against Cenpb	-0.525
GGACACAACAAGUCUUAUGTT against Prg2	-0.876
CCUGUGCUCUGAGUUUGGCTT against Tmem270	0.00319
GGCCUACGACAAAUCCAAATT against Csrp2	1.14
GGAGUAACUAUUCCCAAUUTT against Herc1	1.41
GGCCAUUAUUCGUGAGUUGTT against Armc10	2.11 (active)
GCAUGUUUUGGUGUAUAGUTT against Arl4a	-1.81
GCAACAAUCUAACCUCAGATT against Mela	-2.3 (active)
GGCUGCACAAACAUGGUUCTT against Pard6a	-0.146
GGCUCCUGUAAUGCUAACUTT against Zfp715	-0.191
GGUCUACGCGCUCUAUGAATT against Gpr150	-1.03
CCCAAGCAAUUACAGUACUTT against Olfr263	-0.543
GGUUCACAGAAAUGGAUGATT against Zfp507	-2.91 (active)
GGUUUACCUCUAUGCUAUGTT against Upk3a	1.39
GCCAUUAUAUAGUCCUACCTT against Klf1	0.719
UGAGUUGUUUCCAGCUAAATT against Uts2b	-0.506
GGUGCAAGUUUUUCAGUCUTT against Castor2	0.411
GGAAUAUUACCAGUCGGAATT against Marveld3	0.469

Sequence	z-score
GGCUGAAAGAUUGUAUUGATT against Rwdd2b	-0.601
GGAUUUUAAACAAAAGACCTT against Stard13	0.718
GUAUGACCAGAAGAAAAAGTT against Lrrc72	-2.19 (active)
GCCACUGUACCUUAUUGGUTT against Msrb1	0.331
GCUAUUGAGUUAUCGUUGCTT against Stam2	0.715
GGUCCUCCAGUUAAUGUCATT against Glra3	-0.916
GGGAUUAAAAUCCUAUCUUTT against Eva1a	0.857
GGAAGAAGUAGACCUGUCUTT against Aar2	-2.36 (active)
GGCUUUGAUUAUGUUCCCATT against Fcer2a	-0.188
GGAAACCUGAUGAUCUUUUTT against Olfr421-ps1	-1.27
GGGAAAAGCACGUUCUUGCTT against Arl10	0.34
GCUGUCAGACUAAAGAUAUTT against Mmd	-0.733
GGAGAUCUCCUCAGCCACATT against Gemin4	-2.14 (active)
AUAGUGGAACCCUUUGUACTT against Olfr1195	-0.832
CCCUCUUUACCAGUAUUACTT against Pla2g5	0.287
GCAUCGUGUGCAAGAUCCUTT against Atp4b	2.74 (active)
GGAUUAAAGCAGAAUAUGATT against Paics	-0.561
GGAGCAGAAAGAAAUUUCCTT against Gpa33	0.48
GGCUUUGUGGACUUAAUUATT against Cyb5r2	-1
GCUCCGGAACAGAUAAAACTT against Kat14	-0.485
GGGUAAACACCCAUUUAGCTT against Lbx2	-0.156
GGCAAACUUAUCUUCUUCUTT against Ahsa1	-1.89

Sequence	z-score
CCUUCCUACAACAAGUGUGTT against Galnt1	2.02 (active)
GUGUGGACAACUCCUGAGUTT against 9630041A04Rik	-1.14
GGUUUGCCUAUUUUUUCUUTT against Trmt10c	1.9
GGAAACCUGAUUGCAUAUGTT against Nup37	-0.259
GGUGGAUGAGUUGUUCCUUTT against Adck5	0.637
GGUGAAGAAAGCGGAAAAGTT against Cstf3	-0.19
GGAUACACUGUUUGAAUGUTT against Cks1b	0.00229
CGGAUUAGAAGAGCCAAACTT against Cd59b	0.352
GCACGAGAGACAUUUCUCCTT against Kat7	-2.32 (active)
GCUACUUCAUGGAAUCUUCTT against Mrgprb8	-0.668
GGCUAGCAUUAGCCACAGATT against Enpp3	-2.33 (active)
GGAGCAGUCUAUCUUUGGUTT against Dbn1	1.3
GGAGCUGUGAGCAUUACUGTT against Cenpm	-1.89
GCAUCCUCUCACUCUCAAUTT against Grin2a	2.37 (active)
CCACGAUAUUCCAGGUCUGTT against AF067063	-1.54
GGGUUGAAGUUUGUCGAAATT against Nlgn1	0.496
GCUUCAAGCCAUCCGAAUATT against Cfap36	0.886
CGUGGAGAGAUCAAUCCCGTT against Adad1	-2.01 (active)
GGAGCUCUUUGACUUCUUGTT against Uqcrh	0.359
